Source: PubChem BioAssay (NCATS)
Results filed as inconclusive are left out. The source made the active and inactive calls. The call rests on the fitted dose curve; in most records, active means well fitted inhibition curve with a large enough effect; inconclusive means small, poorly fitted or top-dose-only effect; inactive means flat fitted curve, though single readings scatter.

Experiments:
[1] = qHTS profiling for inhibitors of Plasmodium falciparum proliferation (AID 504749); further: nearly all actives have a fitted effect of over 60% in size;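 on activity, negative = inhibition: 0% = DMSO vehicle and full inhibition = artemisinin control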; details: P. falciparum in erythrocytes, SYBR Green DNA, 72 h
In short: (§1)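 SYBR Green fluorescence of parasite DNA, read after lysis and overnight dark incubation, measured growth over 72 h in erythrocyte culture at 0.3% parasitemia and 2.5% hematocrit. Data normalised to DMSO and 0.29 uM artemisinin, with plate-drift correction.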

3D7 = assay: as above; details: P. falciparum in erythrocytes, SYBR Green DNA, 72 h; series mostly up to 28.7 µM
In short: as §1

7G8 = assay: as above; details: P. falciparum in erythrocytes, SYBR Green DNA, 72 h; series mostly up to 28.7 µM
In short: as §1

AA1029 = assay: as above; details: P. falciparum in erythrocytes, SYBR Green DNA, 72 h; series mostly up to 28.7 µM
In short: as §1

AS120 = assay: as above; details: P. falciparum in erythrocytes, SYBR Green DNA, 72 h; series mostly up to 28.7 µM
In short: as §1

ATS189 = assay: as above; details: P. falciparum in erythrocytes, SYBR Green DNA, 72 h; series mostly up to 28.7 µM
In short: as §1

ATS95 = assay: as above; details: P. falciparum in erythrocytes, SYBR Green DNA, 72 h; series mostly up to 28.7 µM
In short: as §1

C2A = assay: as above; details: P. falciparum in erythrocytes, SYBR Green DNA, 72 h; series mostly up to 28.7 µM
In short: as §1

CP185 = assay: as above; details: P. falciparum in erythrocytes, SYBR Green DNA, 72 h; series mostly up to 28.7 µM
In short: as §1

CP191 = assay: as above; details: P. falciparum in erythrocytes, SYBR Green DNA, 72 h; series mostly up to 28.7 µM
In short: as §1

CP192 = assay: as above; details: P. falciparum in erythrocytes, SYBR Green DNA, 72 h; series mostly up to 28.7 µM
In short: as §1

CP194 = assay: as above; details: P. falciparum in erythrocytes, SYBR Green DNA, 72 h; series mostly up to 28.7 µM
In short: as §1

CP201 = assay: as above; details: P. falciparum in erythrocytes, SYBR Green DNA, 72 h; series mostly up to 28.7 µM
In short: as §1

CP203 = assay: as above; details: P. falciparum in erythrocytes, SYBR Green DNA, 72 h; series mostly up to 28.7 µM
In short: as §1

CP211 = assay: as above; details: P. falciparum in erythrocytes, SYBR Green DNA, 72 h; series mostly up to 28.7 µM
In short: as §1

CP215 = assay: as above; details: P. falciparum in erythrocytes, SYBR Green DNA, 72 h; series mostly up to 28.7 µM
In short: as §1

CP217 = assay: as above; details: P. falciparum in erythrocytes, SYBR Green DNA, 72 h; series mostly up to 28.7 µM
In short: as §1

CP237 = assay: as above; details: P. falciparum in erythrocytes, SYBR Green DNA, 72 h; series mostly up to 28.7 µM
In short: as §1

CP238 = assay: as above; details: P. falciparum in erythrocytes, SYBR Green DNA, 72 h; series mostly up to 28.7 µM
In short: as §1

CP247 = assay: as above; details: P. falciparum in erythrocytes, SYBR Green DNA, 72 h; series mostly up to 28.7 µM
In short: as §1

[2] = at 28.7 µM (top of the series), parasite line A
[3] = at 28.7 µM (top of the series), parasite line B
[4] = at 12.8 µM (top of the series), parasite line A
[5] = at 12.8 µM (top of the series), parasite line B
Potency means the concentration at half of the fitted maximal effect.

CC(=O)OCC1=C(C(=O)O)N2C(=O)[C@@H](NC(=O)Cc3cccs3)[C@H]2SC1
inactive: activity, negative = inhibition [1, 2] 5.33% | activity, negative = inhibition [1, 3] 13.1% | Potency (3D7) | Potency (7G8) | Potency (AA1029) | Potency (AS120) | Potency (ATS189) | Potency (ATS95) | Potency (C2A) | Potency (CP185) | Potency (CP191) | Potency (CP192) | Potency (CP194) | Potency (CP201) | Potency (CP203) | Potency (CP211) | Potency (CP215) | Potency (CP217) | Potency (CP237) | Potency (CP238) | Potency (CP247)

CC[N+](C)(C)c1cccc(O)c1
inactive: activity, negative = inhibition [1, 4] 14.2% | activity, negative = inhibition [1, 5] 8.4% | Potency (3D7) | Potency (7G8) | Potency (AA1029) | Potency (AS120) | Potency (ATS189) | Potency (ATS95) | Potency (C2A) | Potency (CP185) | Potency (CP191) | Potency (CP192) | Potency (CP194) | Potency (CP201) | Potency (CP203) | Potency (CP211) | Potency (CP217) | Potency (CP237) | Potency (CP238) | Potency (CP247)

NC(=O)c1ncn([C@@H]2O[C@H](CO)[C@@H](O)[C@H]2O)c1O
inactive: activity, negative = inhibition [1, 2] 9.25% | activity, negative = inhibition [1, 3] 1.87% | Potency (3D7) | Potency (7G8) | Potency (AA1029) | Potency (AS120) | Potency (ATS189) | Potency (ATS95) | Potency (C2A) | Potency (CP185) | Potency (CP191) | Potency (CP192) | Potency (CP194) | Potency (CP201) | Potency (CP203) | Potency (CP211) | Potency (CP215) | Potency (CP217) | Potency (CP237) | Potency (CP238) | Potency (CP247)

CN=C(NC#N)NCCSCc1nc[nH]c1C
inactive: activity, negative = inhibition [1, 2] -4.42% | activity, negative = inhibition [1, 3] -7.15% | Potency (3D7) | Potency (7G8) | Potency (AA1029) | Potency (AS120) | Potency (ATS189) | Potency (ATS95) | Potency (C2A) | Potency (CP185) | Potency (CP191) | Potency (CP192) | Potency (CP194) | Potency (CP201) | Potency (CP203) | Potency (CP211) | Potency (CP215) | Potency (CP217) | Potency (CP237) | Potency (CP238) | Potency (CP247)

CCOC(=O)c1cnc2c(cnn2CC)c1NN=C(C)C
active: Potency (7G8) 11.2 µM
inactive: activity, negative = inhibition [1, 2] 15.4% | activity, negative = inhibition [1, 3] -4.13% | Potency (3D7) | Potency (AA1029) | Potency (AS120) | Potency (ATS189) | Potency (ATS95) | Potency (C2A) | Potency (CP185) | Potency (CP191) | Potency (CP192) | Potency (CP194) | Potency (CP201) | Potency (CP211) | Potency (CP215) | Potency (CP217) | Potency (CP237) | Potency (CP238) | Potency (CP247)

CCN(CC)CCCN(c1ccccc1)C1Cc2ccccc2C1
active: Potency ([1]; parasite line A) 4.47 µM | Potency ([1]; parasite line B) 7.08 µM | Potency (3D7) 10 µM | Potency (7G8) 1.78 µM | Potency (AA1029) 4.47 µM | Potency (AS120) 4.47 µM | Potency (ATS189) 12.6 µM | Potency (ATS95) 5.01 µM | Potency (C2A) 11.2 µM | Potency (CP185) 6.31 µM | Potency (CP191) 5.01 µM | Potency (CP192) 10.7 µM | Potency (CP194) 7.57 µM | Potency (CP201) 7.57 µM | Potency (CP203) 6.75 µM | Potency (CP211) 12 µM | Potency (CP215) 8.49 µM | Potency (CP217) 5.62 µM | Potency (CP237) 2.82 µM | Potency (CP238) 11.2 µM | Potency (CP247) 8.91 µM

CCO/C([O-])=N/c1c[n+](N2CCOCC2)no1
inactive: activity, negative = inhibition [1, 4] 2.13% | activity, negative = inhibition [1, 5] 0.211% | Potency (3D7) | Potency (7G8) | Potency (AA1029) | Potency (AS120) | Potency (ATS189) | Potency (ATS95) | Potency (C2A) | Potency (CP185) | Potency (CP191) | Potency (CP192) | Potency (CP194) | Potency (CP201) | Potency (CP203) | Potency (CP211) | Potency (CP215) | Potency (CP217) | Potency (CP237) | Potency (CP238) | Potency (CP247)

CC(=O)Oc1cc(C(C)C)c(OCCN(C)C)cc1C
inactive: activity, negative = inhibition [1, 4] 4.04% | activity, negative = inhibition [1, 5] -3.15% | Potency (3D7) | Potency (7G8) | Potency (AA1029) | Potency (AS120) | Potency (ATS189) | Potency (ATS95) | Potency (C2A) | Potency (CP185) | Potency (CP191) | Potency (CP192) | Potency (CP194) | Potency (CP201) | Potency (CP203) | Potency (CP211) | Potency (CP217) | Potency (CP237) | Potency (CP238) | Potency (CP247)

Nc1c2c(nc3ccccc13)CCCC2O (centres undefined)
inactive: activity, negative = inhibition [1, 2] -3.4% | activity, negative = inhibition [1, 3] 3.67% | Potency (3D7) | Potency (7G8) | Potency (AA1029) | Potency (AS120) | Potency (ATS189) | Potency (ATS95) | Potency (C2A) | Potency (CP185) | Potency (CP191) | Potency (CP192) | Potency (CP194) | Potency (CP201) | Potency (CP211) | Potency (CP215) | Potency (CP217) | Potency (CP237) | Potency (CP238) | Potency (CP247)

CN(C)C(=O)Oc1ccc[n+](C)c1
inactive: activity, negative = inhibition [1, 2] 4.28% | activity, negative = inhibition [1, 3] 5.75% | Potency (3D7) | Potency (7G8) | Potency (AA1029) | Potency (AS120) | Potency (ATS189) | Potency (ATS95) | Potency (C2A) | Potency (CP185) | Potency (CP191) | Potency (CP192) | Potency (CP194) | Potency (CP201) | Potency (CP211) | Potency (CP215) | Potency (CP217) | Potency (CP237) | Potency (CP238)

Nc1ncn([C@@H]2O[C@H](CO)[C@@H](O)[C@H]2O)c(=O)n1
inactive: activity, negative = inhibition [1, 2] -1.52% | activity, negative = inhibition [1, 3] 6.7% | Potency (3D7) | Potency (7G8) | Potency (AA1029) | Potency (AS120) | Potency (ATS189) | Potency (ATS95) | Potency (C2A) | Potency (CP185) | Potency (CP191) | Potency (CP192) | Potency (CP194) | Potency (CP201) | Potency (CP211) | Potency (CP215) | Potency (CP217) | Potency (CP237) | Potency (CP238) | Potency (CP247)

NC(=O)c1cn(Cc2c(F)cccc2F)nn1
inactive: activity, negative = inhibition [1, 2] 14.6% | activity, negative = inhibition [1, 3] 0.958% | Potency (3D7) | Potency (7G8) | Potency (AA1029) | Potency (AS120) | Potency (ATS189) | Potency (ATS95) | Potency (C2A) | Potency (CP185) | Potency (CP191) | Potency (CP192) | Potency (CP194) | Potency (CP201) | Potency (CP211) | Potency (CP215) | Potency (CP217) | Potency (CP237) | Potency (CP238) | Potency (CP247)
